# Laboratory results as given in ChEMBL document CHEMBL1961873, “Compounds: GSK PKIS; Assays: Nanosyn kinase panel” (2012).
# How the values were obtained:
# [1] = molecular target: Protein kinase C gamma type (Homo sapiens) (UniProt P05129); settings: at 1 µM;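 also: each value is an averaged percent inhibition of the enzyme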
# [2] = molecular target: T1, Protein kinase C iota type (Homo sapiens) (UniProt P41743); settings: at 0.1 µM
# T1 sequence (whole entry): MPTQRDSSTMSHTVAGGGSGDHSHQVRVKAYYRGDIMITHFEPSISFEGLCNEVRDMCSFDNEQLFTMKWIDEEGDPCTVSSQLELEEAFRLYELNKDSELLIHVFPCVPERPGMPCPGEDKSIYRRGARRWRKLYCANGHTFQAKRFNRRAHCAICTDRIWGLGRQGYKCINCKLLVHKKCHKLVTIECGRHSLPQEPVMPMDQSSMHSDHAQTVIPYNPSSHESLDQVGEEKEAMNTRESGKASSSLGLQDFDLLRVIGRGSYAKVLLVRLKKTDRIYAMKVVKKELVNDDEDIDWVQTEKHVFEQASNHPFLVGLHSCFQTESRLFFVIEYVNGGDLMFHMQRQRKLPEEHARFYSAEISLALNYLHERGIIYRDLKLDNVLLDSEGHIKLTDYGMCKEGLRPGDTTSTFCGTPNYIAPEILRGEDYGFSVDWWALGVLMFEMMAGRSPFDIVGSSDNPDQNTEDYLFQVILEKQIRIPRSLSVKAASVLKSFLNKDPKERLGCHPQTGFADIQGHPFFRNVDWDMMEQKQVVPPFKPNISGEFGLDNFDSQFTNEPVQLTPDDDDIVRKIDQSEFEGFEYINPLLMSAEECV
# [3] = molecular target: T1, Protein kinase C iota type (Homo sapiens); settings: at 1 µM
# [4] = molecular target: Protein kinase C theta type (Homo sapiens) (UniProt Q04759); settings: at 0.1 µM
# Sequence of Protein kinase C theta type (Homo sapiens) (Q04759 whole entry, looked up): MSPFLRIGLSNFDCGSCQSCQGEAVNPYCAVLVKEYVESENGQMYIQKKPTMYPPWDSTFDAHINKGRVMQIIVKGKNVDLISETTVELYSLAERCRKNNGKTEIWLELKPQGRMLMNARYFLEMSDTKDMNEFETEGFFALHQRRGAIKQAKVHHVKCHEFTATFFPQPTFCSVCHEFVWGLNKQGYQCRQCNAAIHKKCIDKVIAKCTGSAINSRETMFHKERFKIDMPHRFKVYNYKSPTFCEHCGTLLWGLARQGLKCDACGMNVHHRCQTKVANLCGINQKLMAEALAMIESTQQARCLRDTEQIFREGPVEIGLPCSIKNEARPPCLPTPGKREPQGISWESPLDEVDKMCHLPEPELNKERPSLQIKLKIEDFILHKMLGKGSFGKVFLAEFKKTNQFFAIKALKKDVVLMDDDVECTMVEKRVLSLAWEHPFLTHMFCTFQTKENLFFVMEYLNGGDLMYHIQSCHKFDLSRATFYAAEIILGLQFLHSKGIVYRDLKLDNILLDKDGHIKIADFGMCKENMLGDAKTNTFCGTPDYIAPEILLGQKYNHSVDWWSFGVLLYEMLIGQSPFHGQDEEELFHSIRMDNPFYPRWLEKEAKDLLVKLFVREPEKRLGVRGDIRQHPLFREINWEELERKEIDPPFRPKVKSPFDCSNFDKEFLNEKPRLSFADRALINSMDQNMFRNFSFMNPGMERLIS
# [5] = molecular target: Protein kinase C theta type (Homo sapiens) (UniProt Q04759); settings: at 1 µM
# [6] = molecular target: Protein kinase C beta type (Homo sapiens) (UniProt P05771); settings: at 0.1 µM
# Sequence of Protein kinase C beta type (Homo sapiens) (P05771 2-671 limits assumed): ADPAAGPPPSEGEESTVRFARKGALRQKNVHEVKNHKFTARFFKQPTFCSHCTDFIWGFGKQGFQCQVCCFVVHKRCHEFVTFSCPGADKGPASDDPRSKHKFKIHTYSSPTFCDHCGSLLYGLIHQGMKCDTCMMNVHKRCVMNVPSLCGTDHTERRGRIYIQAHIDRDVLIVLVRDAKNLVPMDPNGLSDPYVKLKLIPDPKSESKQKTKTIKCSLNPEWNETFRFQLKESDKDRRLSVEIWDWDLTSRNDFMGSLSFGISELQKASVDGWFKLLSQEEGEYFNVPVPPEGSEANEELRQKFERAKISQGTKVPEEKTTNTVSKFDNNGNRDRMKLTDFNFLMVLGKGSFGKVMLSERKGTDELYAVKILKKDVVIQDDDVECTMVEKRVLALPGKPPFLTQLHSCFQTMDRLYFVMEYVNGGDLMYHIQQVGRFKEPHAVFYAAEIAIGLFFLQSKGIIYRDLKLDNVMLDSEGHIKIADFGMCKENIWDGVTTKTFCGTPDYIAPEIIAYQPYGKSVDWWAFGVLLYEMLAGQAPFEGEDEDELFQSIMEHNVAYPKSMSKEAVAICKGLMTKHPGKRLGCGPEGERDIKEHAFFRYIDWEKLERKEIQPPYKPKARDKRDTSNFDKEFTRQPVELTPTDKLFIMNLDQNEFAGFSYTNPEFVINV
# [7] = molecular target: Protein kinase C beta type (Homo sapiens) (UniProt P05771); settings: at 1 µM
# [8] = molecular target: T2, Serine/threonine-protein kinase D1 (Homo sapiens) (UniProt Q15139); settings: at 0.1 µM
# T2 sequence (whole entry): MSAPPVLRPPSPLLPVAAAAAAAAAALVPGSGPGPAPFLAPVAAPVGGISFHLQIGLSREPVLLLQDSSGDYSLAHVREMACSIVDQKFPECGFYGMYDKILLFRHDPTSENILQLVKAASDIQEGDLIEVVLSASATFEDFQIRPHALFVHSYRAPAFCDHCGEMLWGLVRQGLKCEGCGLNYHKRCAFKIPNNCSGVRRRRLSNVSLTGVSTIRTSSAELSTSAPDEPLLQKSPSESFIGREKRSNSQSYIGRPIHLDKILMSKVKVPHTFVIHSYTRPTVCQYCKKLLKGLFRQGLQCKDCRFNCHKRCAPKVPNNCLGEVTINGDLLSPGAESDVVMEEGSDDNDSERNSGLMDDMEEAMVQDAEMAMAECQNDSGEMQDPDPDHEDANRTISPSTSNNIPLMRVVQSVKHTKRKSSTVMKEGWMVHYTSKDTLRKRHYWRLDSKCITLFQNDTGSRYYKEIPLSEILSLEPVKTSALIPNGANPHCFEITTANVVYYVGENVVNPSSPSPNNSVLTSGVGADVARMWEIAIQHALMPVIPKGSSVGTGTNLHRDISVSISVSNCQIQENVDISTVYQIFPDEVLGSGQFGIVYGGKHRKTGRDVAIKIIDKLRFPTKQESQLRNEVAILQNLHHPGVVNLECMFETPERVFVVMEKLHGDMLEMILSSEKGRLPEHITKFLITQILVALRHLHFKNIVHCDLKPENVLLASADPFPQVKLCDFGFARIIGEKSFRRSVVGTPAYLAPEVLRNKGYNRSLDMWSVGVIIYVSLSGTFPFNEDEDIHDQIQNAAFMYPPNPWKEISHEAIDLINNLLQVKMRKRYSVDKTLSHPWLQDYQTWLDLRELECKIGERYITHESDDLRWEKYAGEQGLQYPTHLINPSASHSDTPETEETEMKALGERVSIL
# [9] = molecular target: T2, Serine/threonine-protein kinase D1 (Homo sapiens); settings: at 1 µM
# [10] = molecular target: T3, Serine/threonine-protein kinase D2 (Homo sapiens) (UniProt Q9BZL6); settings: at 0.1 µM
# T3 sequence (whole entry): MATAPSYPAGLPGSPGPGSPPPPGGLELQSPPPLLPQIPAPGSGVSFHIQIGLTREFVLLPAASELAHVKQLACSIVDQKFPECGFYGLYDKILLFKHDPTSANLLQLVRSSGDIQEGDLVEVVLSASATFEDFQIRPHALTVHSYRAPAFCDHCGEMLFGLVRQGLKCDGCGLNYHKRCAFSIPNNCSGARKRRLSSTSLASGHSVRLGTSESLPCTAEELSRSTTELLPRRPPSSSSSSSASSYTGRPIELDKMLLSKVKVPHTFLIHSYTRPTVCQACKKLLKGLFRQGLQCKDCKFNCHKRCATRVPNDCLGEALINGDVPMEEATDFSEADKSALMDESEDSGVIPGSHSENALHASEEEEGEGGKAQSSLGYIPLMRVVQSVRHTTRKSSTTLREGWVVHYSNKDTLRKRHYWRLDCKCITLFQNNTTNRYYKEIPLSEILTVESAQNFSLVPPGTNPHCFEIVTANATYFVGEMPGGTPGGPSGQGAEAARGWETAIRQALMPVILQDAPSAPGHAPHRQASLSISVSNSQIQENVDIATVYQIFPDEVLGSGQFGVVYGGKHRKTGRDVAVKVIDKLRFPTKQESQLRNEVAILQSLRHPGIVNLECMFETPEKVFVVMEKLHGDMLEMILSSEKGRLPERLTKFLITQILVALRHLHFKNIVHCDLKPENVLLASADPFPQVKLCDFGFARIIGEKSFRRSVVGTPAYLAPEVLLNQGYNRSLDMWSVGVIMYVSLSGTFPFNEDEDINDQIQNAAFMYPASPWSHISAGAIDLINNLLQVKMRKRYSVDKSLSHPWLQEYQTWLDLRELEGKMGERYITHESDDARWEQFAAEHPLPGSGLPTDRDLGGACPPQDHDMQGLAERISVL
# [11] = molecular target: T3, Serine/threonine-protein kinase D2 (Homo sapiens); settings: at 1 µM
# [12] = molecular target: T4, Serine/threonine-protein kinase D3 (Homo sapiens) (UniProt O94806); settings: at 0.1 µM
# T4 sequence (whole entry): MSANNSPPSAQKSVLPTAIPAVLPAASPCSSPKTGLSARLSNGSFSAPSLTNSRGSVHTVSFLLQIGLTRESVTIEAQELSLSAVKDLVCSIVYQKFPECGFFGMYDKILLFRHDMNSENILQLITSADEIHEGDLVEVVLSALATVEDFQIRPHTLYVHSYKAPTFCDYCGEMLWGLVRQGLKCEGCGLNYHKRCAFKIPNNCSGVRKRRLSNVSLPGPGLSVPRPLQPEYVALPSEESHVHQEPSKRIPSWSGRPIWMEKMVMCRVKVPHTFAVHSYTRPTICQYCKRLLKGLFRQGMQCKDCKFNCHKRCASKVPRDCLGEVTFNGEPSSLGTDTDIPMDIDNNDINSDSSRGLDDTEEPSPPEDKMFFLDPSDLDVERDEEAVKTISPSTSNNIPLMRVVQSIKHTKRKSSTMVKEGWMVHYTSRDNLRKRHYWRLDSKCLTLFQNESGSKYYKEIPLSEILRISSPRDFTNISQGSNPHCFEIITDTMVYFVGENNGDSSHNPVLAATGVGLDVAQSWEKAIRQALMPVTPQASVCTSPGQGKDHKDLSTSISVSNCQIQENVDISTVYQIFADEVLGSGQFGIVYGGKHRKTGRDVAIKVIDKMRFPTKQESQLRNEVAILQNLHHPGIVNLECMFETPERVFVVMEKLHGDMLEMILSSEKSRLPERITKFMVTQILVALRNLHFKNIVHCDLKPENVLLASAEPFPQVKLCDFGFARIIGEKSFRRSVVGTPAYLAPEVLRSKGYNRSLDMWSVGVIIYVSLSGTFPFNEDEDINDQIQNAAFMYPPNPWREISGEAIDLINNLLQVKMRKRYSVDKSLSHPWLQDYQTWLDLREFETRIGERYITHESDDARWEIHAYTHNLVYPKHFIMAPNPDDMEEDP
# [13] = molecular target: T4, Serine/threonine-protein kinase D3 (Homo sapiens); settings: at 1 µM
# [14] = molecular target: T5, cGMP-dependent protein kinase 1 (Homo sapiens) (UniProt Q13976); settings: at 0.1 µM
# T5 sequence (whole entry): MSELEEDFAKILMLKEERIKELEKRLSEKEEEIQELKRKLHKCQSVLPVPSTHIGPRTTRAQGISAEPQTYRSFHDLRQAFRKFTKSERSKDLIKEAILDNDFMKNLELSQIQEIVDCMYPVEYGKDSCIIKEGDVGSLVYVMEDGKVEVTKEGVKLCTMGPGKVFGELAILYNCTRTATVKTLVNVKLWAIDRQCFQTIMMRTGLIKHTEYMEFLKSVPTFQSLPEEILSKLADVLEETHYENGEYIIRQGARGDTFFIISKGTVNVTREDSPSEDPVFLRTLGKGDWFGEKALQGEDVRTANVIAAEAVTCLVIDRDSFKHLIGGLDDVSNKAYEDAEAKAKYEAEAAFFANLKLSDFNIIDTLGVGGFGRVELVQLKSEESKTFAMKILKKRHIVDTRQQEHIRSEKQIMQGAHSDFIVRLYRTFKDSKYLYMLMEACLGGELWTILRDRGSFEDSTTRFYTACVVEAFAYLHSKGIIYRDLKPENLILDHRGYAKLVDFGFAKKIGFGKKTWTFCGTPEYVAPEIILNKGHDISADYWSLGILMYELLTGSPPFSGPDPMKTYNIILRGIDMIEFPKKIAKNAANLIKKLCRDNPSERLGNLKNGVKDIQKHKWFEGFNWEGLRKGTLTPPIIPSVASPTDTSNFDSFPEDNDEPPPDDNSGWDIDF
# [15] = molecular target: T5, cGMP-dependent protein kinase 1 (Homo sapiens); settings: at 1 µM
# [16] = molecular target: T6, cGMP-dependent protein kinase 2 (Homo sapiens) (UniProt Q13237); settings: at 0.1 µM
# T6 sequence (whole entry): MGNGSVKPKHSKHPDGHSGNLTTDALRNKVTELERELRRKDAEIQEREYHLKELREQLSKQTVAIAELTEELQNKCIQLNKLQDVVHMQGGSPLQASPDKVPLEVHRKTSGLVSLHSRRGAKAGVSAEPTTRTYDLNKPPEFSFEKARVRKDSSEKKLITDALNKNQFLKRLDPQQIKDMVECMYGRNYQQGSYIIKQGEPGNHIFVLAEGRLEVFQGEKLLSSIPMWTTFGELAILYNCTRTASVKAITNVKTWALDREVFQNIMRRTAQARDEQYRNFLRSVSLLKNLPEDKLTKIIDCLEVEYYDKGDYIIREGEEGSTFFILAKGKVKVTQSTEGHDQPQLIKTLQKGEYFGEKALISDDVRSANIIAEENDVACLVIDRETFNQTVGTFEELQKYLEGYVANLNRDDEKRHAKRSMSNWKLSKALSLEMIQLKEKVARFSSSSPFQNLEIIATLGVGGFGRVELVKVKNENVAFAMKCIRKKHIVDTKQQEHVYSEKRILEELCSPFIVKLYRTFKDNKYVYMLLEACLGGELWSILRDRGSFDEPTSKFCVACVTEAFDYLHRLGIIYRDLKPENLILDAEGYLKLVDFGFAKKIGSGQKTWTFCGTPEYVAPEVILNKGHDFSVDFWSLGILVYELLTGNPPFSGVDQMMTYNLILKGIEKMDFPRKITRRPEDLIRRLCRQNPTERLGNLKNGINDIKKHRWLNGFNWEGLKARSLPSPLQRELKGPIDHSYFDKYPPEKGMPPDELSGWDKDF
# [17] = molecular target: T6, cGMP-dependent protein kinase 2 (Homo sapiens); settings: at 1 µM
# [18] = molecular target: T7, cAMP-dependent protein kinase catalytic subunit PRKX (Homo sapiens) (UniProt P51817); settings: at 0.1 µM
# T7 sequence (whole entry): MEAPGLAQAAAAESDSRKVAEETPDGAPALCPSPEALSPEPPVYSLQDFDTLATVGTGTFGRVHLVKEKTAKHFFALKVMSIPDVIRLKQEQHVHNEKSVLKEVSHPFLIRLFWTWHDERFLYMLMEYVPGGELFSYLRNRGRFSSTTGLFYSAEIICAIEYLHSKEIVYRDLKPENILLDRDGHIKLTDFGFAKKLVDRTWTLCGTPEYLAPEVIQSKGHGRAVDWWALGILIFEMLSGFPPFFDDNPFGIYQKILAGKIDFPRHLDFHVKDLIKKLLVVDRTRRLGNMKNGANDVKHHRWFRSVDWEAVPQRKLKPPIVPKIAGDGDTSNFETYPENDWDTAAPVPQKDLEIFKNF
# [19] = molecular target: T7, cAMP-dependent protein kinase catalytic subunit PRKX (Homo sapiens); settings: at 1 µM
# [20] = molecular target: Rho-associated protein kinase 1 (Homo sapiens) (UniProt Q13464); settings: at 0.1 µM;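 also: values are mean percent inhibition of ROCK1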
# Sequence of Rho-associated protein kinase 1 (Homo sapiens) (Q13464 2-1354 limits assumed): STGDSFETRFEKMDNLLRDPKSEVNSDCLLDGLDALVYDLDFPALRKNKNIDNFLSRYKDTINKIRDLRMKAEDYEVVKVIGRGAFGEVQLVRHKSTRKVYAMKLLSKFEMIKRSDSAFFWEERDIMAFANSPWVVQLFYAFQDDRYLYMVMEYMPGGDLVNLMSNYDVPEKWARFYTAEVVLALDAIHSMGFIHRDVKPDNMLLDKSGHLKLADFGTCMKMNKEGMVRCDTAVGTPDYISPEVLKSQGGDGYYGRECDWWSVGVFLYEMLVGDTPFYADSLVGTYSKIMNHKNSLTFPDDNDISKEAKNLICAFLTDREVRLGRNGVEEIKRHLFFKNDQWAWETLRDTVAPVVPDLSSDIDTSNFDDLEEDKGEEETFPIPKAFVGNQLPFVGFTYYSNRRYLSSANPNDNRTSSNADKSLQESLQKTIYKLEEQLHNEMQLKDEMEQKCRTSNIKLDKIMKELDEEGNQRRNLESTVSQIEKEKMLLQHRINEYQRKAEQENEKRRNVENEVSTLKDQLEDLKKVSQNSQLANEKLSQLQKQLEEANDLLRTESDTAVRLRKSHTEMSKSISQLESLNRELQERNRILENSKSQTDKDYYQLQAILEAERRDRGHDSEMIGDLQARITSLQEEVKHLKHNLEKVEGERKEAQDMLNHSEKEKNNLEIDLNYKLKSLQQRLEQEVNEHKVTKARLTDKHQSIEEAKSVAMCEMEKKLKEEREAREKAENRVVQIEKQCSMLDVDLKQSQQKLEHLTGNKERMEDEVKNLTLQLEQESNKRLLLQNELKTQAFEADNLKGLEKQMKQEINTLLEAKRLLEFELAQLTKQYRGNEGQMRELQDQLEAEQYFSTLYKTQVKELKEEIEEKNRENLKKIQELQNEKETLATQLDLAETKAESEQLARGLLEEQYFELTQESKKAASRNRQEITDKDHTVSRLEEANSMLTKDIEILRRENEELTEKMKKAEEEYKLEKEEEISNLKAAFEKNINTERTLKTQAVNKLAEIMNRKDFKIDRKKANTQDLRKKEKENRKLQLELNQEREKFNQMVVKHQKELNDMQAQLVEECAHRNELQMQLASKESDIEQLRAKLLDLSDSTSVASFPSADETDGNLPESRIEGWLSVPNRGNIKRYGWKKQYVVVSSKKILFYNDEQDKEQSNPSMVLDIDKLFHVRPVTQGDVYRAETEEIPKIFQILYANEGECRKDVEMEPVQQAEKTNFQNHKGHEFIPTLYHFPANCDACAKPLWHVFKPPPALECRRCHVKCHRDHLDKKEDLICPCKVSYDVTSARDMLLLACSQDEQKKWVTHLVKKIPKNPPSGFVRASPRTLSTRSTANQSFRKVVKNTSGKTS
Compound,inhibition [1],inhibition [2],inhibition [3],inhibition [4],inhibition [5],inhibition [6],inhibition [7],inhibition [8],inhibition [9],inhibition [10],inhibition [11],inhibition [12],inhibition [13],inhibition [14],inhibition [15],inhibition [16],inhibition [17],inhibition [18],inhibition [19],inhibition [20]
NC(=O)Cc1ccccc1Oc1nccc(-c2c(-c3ccc(F)cc3)ncn2C2CCNCC2)n1,0.76%,0%,0.16%,0.43%,-0.38%,1.22%,3.91%,4.86%,8.87%,4.63%,9.53%,3.95%,8.49%,1.82%,3.89%,0.97%,4.38%,-0.25%,-1.31%,0.15%
Cc1ccc(C(=O)NC2CCC2)cc1-c1ccc(C(=O)NCC2CC2)cc1,0.94%,2.17%,2.33%,0.68%,-0.42%,0.24%,0.53%,2.65%,3.61%,2.36%,2.79%,2.86%,2.6%,3.87%,3.84%,1.07%,3.54%,1.55%,-0.61%,1.21%
NS(=O)(=O)c1ccc(Nc2cc(-c3ccc(O)c(F)c3)n[nH]2)cc1,-0.85%,-0.61%,0.05%,-1.75%,-1.1%,-0.96%,0.72%,-1.96%,4.59%,-2.32%,2.89%,-2.85%,0.82%,-1.74%,-1%,-1.16%,0.01%,-0.97%,-1.36%,-0.2%
